Results filed as inconclusive are left out. The source made the active and inactive calls. How the source made its calls: active means hit-call score of the fitted dose curve at least 0.9, where 1 is the maximum; inconclusive means response in the unintended direction; inactive means score below 0.9.
Assays:
[1] = biological target: human Leukotriene B4 Receptor 1 (LTB4-BLT1), LTB4R (gene 1241) (UniProt Q15722); test: NVS_GPCR_hLTB4_BLT1: NovaScreen (NVS) G Protein-Coupled Receptor Assay for human Leukotriene B4 Receptor 1 (LTB4-BLT1) (AID 2283271)
Sequence of human Leukotriene B4 Receptor 1 (LTB4-BLT1), LTB4R (gene 1241) (Q15722 whole entry, looked up): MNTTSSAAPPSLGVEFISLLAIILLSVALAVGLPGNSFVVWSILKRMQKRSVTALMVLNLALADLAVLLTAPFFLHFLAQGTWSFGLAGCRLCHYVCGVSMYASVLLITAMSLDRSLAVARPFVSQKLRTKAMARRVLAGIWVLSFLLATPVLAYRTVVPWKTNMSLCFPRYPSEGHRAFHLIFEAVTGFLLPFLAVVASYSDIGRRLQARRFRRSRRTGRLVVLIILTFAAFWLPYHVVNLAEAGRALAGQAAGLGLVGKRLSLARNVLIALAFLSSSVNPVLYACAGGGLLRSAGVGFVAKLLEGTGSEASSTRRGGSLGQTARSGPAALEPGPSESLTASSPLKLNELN
Outline: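 Cell-free human neutrophil receptor preparation, 1 h exposure, radioligand binding read by filter scintillation counting. Single 25 uM duplicate screen, then concentration series topping at 50 uM; binding loss scored against DMSO baseline.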

[2] = biological target: human Histamine 1 Receptor (H1), HRH1 (gene 3269) (UniProt P35367); test: NVS_GPCR_hH1: NovaScreen (NVS) G Protein-Coupled Receptor Assay for human Histamine 1 Receptor (H1) (AID 2283268)
Sequence of human Histamine 1 Receptor (H1), HRH1 (gene 3269) (P35367 whole entry, looked up): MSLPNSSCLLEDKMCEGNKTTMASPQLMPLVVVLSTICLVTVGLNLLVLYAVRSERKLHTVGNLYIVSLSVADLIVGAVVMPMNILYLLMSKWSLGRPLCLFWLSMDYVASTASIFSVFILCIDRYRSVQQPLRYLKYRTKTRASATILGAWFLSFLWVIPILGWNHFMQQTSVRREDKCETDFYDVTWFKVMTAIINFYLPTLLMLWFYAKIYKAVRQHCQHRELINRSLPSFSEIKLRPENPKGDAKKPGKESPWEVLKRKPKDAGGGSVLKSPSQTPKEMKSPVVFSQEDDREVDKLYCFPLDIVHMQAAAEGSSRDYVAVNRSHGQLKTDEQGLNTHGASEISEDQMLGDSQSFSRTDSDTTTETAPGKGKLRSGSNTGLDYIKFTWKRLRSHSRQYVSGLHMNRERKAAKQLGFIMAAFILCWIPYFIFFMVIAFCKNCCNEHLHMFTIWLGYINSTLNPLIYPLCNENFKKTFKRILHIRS
Outline: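 Filter-based scintillation detection of radioligand binding to human H1, 1 h incubation; chemicals screened in duplicate at 25 uM, then concentration-response; signal loss relative to DMSO taken as activity.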

[3] = biological target: Muscarinic acetylcholine receptor M3 (Homo sapiens) (UniProt P20309); test: NVS_GPCR_hM3: NovaScreen (NVS) G Protein-Coupled Receptor Assay for human Muscarinic, M3 Receptor (AID 2283272)
Sequence of Muscarinic acetylcholine receptor M3 (Homo sapiens) (P20309 whole entry, looked up): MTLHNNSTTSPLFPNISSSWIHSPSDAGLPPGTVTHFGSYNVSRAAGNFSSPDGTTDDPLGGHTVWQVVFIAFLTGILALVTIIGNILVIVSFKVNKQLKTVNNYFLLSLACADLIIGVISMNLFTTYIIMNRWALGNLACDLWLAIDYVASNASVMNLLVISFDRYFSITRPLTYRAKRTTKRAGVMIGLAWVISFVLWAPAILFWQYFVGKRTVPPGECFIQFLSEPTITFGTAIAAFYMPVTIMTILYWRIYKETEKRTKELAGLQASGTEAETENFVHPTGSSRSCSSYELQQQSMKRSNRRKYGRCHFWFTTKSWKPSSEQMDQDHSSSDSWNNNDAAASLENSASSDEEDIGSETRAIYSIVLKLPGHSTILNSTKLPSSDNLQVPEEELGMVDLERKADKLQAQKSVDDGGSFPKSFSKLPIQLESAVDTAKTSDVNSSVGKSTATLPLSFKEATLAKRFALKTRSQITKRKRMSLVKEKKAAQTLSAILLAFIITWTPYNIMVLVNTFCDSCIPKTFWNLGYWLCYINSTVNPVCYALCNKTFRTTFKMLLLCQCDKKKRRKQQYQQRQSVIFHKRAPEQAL
Outline: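 Radioligand displacement binding on human M3 receptor in CHO-derived membranes, 1 h incubation, filter-based scintillation counting. Primary screen in duplicate at 25 uM; actives followed up in concentration series; loss of signal versus DMSO.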

[4] = biological target: human Muscarinic, M4 Receptor, CHRM4 (gene 1132) (UniProt P08173); test: NVS_GPCR_hM4: NovaScreen (NVS) G Protein-Coupled Receptor Assay for human Muscarinic, M4 Receptor (AID 2283274)
Sequence of human Muscarinic, M4 Receptor, CHRM4 (gene 1132) (P08173 whole entry, looked up): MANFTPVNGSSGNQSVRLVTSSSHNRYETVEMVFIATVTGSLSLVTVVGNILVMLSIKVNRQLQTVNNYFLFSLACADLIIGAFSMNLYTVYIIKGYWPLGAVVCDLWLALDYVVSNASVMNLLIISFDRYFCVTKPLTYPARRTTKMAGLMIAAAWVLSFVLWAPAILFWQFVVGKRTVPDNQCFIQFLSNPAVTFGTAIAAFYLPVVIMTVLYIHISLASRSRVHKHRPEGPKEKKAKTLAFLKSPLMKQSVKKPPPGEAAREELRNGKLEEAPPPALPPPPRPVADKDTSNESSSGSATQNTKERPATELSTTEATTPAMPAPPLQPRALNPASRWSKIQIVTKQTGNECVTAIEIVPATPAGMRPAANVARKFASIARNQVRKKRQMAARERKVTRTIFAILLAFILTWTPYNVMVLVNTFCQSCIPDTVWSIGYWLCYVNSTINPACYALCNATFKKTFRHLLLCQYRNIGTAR
Outline: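 Filter-based scintillation counting of radioligand bound to CHO-expressed human M4 preparations after 1 h; loss of signal fitted versus DMSO. Initial duplicate testing at 25 uM, concentration-response follow-up for actives.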

[5] = biological target: D(1A) dopamine receptor (Homo sapiens) (UniProt P21728); test: NVS_GPCR_hDRD1: NovaScreen (NVS) G Protein-Coupled Receptor Assay for human Dopamine Receptor D1 (DRD1) (AID 2283269)
Sequence of D(1A) dopamine receptor (Homo sapiens) (P21728 whole entry, looked up): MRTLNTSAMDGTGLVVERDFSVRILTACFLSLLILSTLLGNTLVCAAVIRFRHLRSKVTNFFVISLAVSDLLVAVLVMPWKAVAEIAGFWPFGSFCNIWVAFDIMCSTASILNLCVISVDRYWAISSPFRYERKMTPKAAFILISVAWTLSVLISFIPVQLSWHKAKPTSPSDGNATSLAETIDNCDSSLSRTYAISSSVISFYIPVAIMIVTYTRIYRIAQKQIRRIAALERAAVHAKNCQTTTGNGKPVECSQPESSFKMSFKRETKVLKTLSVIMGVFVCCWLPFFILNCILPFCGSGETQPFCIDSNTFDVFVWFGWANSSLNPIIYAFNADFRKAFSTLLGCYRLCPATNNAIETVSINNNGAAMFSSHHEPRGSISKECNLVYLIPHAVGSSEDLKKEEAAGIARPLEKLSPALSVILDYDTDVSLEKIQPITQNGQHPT
Outline: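 Extracted HEK293 DRD1 is incubated 1 h with compound and a tritiated or iodinated radioligand, then filtered and counted. Screening runs 25 uM in duplicate with on-plate positive and negative controls.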

[6] = biological target: human Neuropeptide Receptor Y1 (NPY1), NPY1R (gene 4886) (UniProt P25929); test: NVS_GPCR_hNPY1: NovaScreen (NVS) G Protein-Coupled Receptor Assay for human Neuropeptide Receptor Y1 (NPY1) (AID 2283276)
Sequence of human Neuropeptide Receptor Y1 (NPY1), NPY1R (gene 4886) (P25929 whole entry, looked up): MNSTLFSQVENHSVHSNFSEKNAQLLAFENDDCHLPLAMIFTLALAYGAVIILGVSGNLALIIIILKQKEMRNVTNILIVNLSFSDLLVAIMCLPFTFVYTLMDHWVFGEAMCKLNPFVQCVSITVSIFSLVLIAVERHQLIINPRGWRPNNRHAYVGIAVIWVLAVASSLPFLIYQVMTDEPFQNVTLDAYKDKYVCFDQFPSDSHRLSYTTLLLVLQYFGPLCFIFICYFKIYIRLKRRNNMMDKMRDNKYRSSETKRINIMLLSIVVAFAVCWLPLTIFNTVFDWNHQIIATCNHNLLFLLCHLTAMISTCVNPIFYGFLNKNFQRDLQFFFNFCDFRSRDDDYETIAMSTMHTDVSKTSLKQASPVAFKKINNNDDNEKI
Outline: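 Displacement of specific radioligand from NPY1 receptor of SK-N-MC origin, read by filtration and scintillation after 1 h. Compounds first tested at 25 uM in duplicate, then actives in concentration series; signal loss relative to DMSO.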

[7] = biological target: Muscarinic acetylcholine receptor M5 (Homo sapiens) (UniProt P08912); test: NVS_GPCR_hM5: NovaScreen (NVS) G Protein-Coupled Receptor Assay for human Muscarinic, M5 Receptor (AID 2283275)
Sequence of Muscarinic acetylcholine receptor M5 (Homo sapiens) (P08912 whole entry, looked up): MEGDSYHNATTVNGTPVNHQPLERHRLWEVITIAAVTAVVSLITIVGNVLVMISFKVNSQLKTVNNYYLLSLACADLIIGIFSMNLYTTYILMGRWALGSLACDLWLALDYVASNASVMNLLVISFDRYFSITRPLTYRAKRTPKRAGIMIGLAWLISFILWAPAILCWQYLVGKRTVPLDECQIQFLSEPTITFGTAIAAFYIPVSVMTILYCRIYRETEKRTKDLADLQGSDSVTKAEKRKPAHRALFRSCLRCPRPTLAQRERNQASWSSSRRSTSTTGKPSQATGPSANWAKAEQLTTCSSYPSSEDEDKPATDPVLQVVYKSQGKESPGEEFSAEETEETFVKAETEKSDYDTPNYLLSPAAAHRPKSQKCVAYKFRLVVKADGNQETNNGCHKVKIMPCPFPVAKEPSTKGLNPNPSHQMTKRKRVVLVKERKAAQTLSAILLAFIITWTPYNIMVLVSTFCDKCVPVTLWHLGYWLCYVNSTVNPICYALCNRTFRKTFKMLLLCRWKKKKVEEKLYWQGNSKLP
Outline: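 Chemicals passing a primary duplicate screen at 25 uM were run as singleton concentration series, maximum 50 uM. Displacement of a specific radioligand from CHO-extracted receptor was read by filter scintillation after 1 h, relative to DMSO.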

[8] = biological target: Muscarinic acetylcholine receptor M2 (Homo sapiens) (UniProt P08172); test: NVS_GPCR_hM2: NovaScreen (NVS) G Protein-Coupled Receptor Assay for human Muscarinic, M2 Receptor (AID 2283273)
Sequence of Muscarinic acetylcholine receptor M2 (Homo sapiens) (P08172 whole entry, looked up): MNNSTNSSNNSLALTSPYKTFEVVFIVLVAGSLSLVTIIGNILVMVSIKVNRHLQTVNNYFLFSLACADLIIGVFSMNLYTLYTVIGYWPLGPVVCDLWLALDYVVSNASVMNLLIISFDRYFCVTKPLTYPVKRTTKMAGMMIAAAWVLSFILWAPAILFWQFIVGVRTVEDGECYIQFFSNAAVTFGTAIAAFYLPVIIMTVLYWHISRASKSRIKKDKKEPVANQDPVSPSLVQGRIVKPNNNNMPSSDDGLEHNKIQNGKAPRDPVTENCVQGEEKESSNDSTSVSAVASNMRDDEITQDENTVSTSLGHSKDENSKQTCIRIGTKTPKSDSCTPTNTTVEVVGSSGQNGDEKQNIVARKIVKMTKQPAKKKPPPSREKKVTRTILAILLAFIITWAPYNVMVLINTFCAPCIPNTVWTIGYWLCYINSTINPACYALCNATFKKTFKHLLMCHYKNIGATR
Outline: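 CHO-expressed human M2 receptor preparation, competitive displacement of a radioligand read by filter-based scintillation counting after 1 h. Single 25 uM duplicate screen, then concentration-response follow-up of actives; DMSO baseline.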

[9] = biological target: Neuropeptide Y receptor type 2 (Homo sapiens) (UniProt P49146); test: NVS_GPCR_hNPY2: NovaScreen (NVS) G Protein-Coupled Receptor Assay for human Neuropeptide Receptor Y2 (NPY2) (AID 2283277)
Sequence of Neuropeptide Y receptor type 2 (Homo sapiens) (P49146 whole entry, looked up): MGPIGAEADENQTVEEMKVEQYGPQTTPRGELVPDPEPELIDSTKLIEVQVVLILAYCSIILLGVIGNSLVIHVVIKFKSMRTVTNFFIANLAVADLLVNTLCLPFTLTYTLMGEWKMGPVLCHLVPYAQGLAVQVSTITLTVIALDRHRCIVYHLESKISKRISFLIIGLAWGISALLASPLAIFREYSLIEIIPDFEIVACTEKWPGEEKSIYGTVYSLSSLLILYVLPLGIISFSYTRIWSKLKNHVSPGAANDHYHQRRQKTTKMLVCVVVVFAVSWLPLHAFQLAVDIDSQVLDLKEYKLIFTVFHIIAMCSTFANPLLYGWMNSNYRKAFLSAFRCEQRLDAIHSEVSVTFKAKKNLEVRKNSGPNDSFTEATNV
Outline: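 Chemicals were first tested in duplicate at 25 uM, then actives in singleton concentration series to 50 uM. Tracer binding to SK-N-MC-derived protein measured cell-free after 1 h via filter scintillation; signal loss relative to DMSO.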

[10] = biological target: Muscarinic acetylcholine receptor M1 (Homo sapiens) (UniProt P11229); test: NVS_GPCR_hM1: NovaScreen (NVS) G Protein-Coupled Receptor Assay for human Muscarinic, M1 Receptor (AID 2283270)
Sequence of Muscarinic acetylcholine receptor M1 (Homo sapiens) (P11229 whole entry, looked up): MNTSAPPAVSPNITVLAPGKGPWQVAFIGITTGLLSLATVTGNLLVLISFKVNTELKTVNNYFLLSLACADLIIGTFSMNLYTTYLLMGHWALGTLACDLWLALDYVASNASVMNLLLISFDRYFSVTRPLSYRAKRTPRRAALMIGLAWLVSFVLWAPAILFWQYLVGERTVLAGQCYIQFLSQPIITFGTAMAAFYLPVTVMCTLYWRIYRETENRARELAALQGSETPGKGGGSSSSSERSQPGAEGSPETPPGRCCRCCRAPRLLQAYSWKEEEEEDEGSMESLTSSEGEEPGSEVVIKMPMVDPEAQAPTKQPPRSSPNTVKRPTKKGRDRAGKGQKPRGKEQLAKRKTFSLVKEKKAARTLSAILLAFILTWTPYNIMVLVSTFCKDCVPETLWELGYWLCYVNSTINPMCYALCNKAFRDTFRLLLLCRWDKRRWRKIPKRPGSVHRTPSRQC
Outline: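 Actives from a duplicate 25 uM single-point screen were retested in concentration series. Binding measured as displacement of a radioligand from CHO-derived receptor preparation, 1 h incubation, filtration and scintillation counting, analysed as signal loss against DMSO.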

Cc1ccc2oc(CN(Cc3ccccc3)C(=O)Nc3c(F)cc(F)cc3F)c(-c3ccc(Cl)cc3)c2c1
outcome [1]: inactive

CCCCCCCCOC(=O)c1cc(O)c(O)c(O)c1
AC50 [2]: 42.8 µM (active)
outcome [3]: inactive
AC50 [4]: 8.67 µM (active)

O=c1[nH]sc2ccccc12
AC50 [5]: 6.83 µM (active)
AC50 [6]: 4.62 µM (active)

Cc1cc(F)ccc1-c1cc(N2CC[C@@H](O)[C@H]2CO)ncc1N(C)C(=O)C(C)(C)c1cc(C(F)(F)F)cc(C(F)(F)F)c1
AC50 [5]: 5.89 µM (active)
AC50 [7]: 15 µM (active)

Cc1occc1C(=O)Nc1ccc(C(=O)N2CCC(F)(F)/C(=C\C(=O)N3CCC(N4CCCCC4)CC3)c3ccccc32)cc1
AC50 [2]: 0.148 µM (active)
AC50 [8]: 4.43 µM (active)
AC50 [4]: 7.11 µM (active)
AC50 [7]: 5.91 µM (active)

CC(C)(C)c1csc(-c2cc3cc(OCc4ccccc4CC(=O)O)ccc3o2)n1
outcome [1]: inactive

Cc1oc2c(NC(=O)c3c(Cl)cccc3Cl)cccc2c1C(C)(C)O
AC50 [1]: 11.7 µM (active)

O=C(O)Cn1c(=O)n(Cc2ccc(Br)cc2F)c(=O)c2ccc(Cl)cc21
outcome [9]: inactive

CCN(Cc1cccnc1)C(=O)c1cccc(Cl)c1[C@]1(C)C(=O)N(Cc2ccc(OC)cc2OC)c2ccc(Cl)cc21
AC50 [5]: 2.53 µM (active)
AC50 [1]: 1.49 µM (active)
AC50 [7]: 4.06 µM (active)

CN(C)C(=O)C1(N2CCCCC2)CCN(CC[C@@]2(c3ccc(Cl)c(Cl)c3)CN(C(=O)c3ccccc3)CCO2)CC1
AC50 [2]: 20.3 µM (active)
AC50 [5]: 23.6 µM (active)
AC50 [10]: 11.7 µM (active)
AC50 [3]: 9.78 µM (active)
AC50 [8]: 6.82 µM (active)
AC50 [4]: 6.99 µM (active)
AC50 [7]: 6.44 µM (active)
AC50 [9]: 8.65 µM (active)

CCN(CC)C(=O)c1cc(S(=O)(=O)Cc2ccccc2)c(N2CCC(c3ccccc3)CC2)cc1N(CC)CCN(C)C
outcome [2]: inactive
AC50 [5]: 5.59 µM (active)
AC50 [10]: 8.82 µM (active)
AC50 [3]: 7.89 µM (active)
AC50 [4]: 9.84 µM (active)
AC50 [7]: 6.24 µM (active)
AC50 [6]: 14.6 µM (active)

NCc1cccc(C2CCN(C(=O)c3ccc(C#Cc4ccccc4F)o3)CC2)c1
AC50 [2]: 22.1 µM (active)
AC50 [5]: 5.14 µM (active)
AC50 [10]: 1.78 µM (active)
AC50 [1]: 25 µM (active)
AC50 [3]: 0.929 µM (active)
AC50 [8]: 0.923 µM (active)
AC50 [4]: 0.882 µM (active)
AC50 [7]: 4.14 µM (active)
AC50 [9]: 2.33 µM (active)

CCCCCCCCN(C)CCCCCCCC
outcome [4]: inactive

CO[C@H]1/C=C/O[C@@]2(C)Oc3c(C)c(O)c4c(O)c(c(/C=N/N5CCN(C)CC5)c(O)c4c3C2=O)NC(=O)/C(C)=C\C=C\[C@H](C)[C@H](O)[C@@H](C)[C@@H](O)[C@@H](C)[C@H](OC(C)=O)[C@@H]1C
AC50 [9]: 0.0867 µM (active)

COc1cccc([C@H](O)C2CCN(CCc3ccc(F)cc3)CC2)c1OC
outcome [3]: inactive
outcome [7]: inactive

COc1cc(C(=O)NC2CCN(C)CC2)ccc1Nc1ncc2c(n1)N(C1CCCC1)CC(F)(F)C(=O)N2C
AC50 [2]: 2.74 µM (active)
AC50 [10]: 5.54 µM (active)
AC50 [4]: 16.7 µM (active)
AC50 [7]: 11.9 µM (active)

CCOC(=O)O[C@H](C)OC(=O)c1ccc2c(c1)cc(C(=O)NC1CCN(C(C)C)CC1)n2Cc1cc(-c2ccc(Cl)s2)on1
AC50 [2]: 7.84 µM (active)
AC50 [5]: 1.75 µM (active)
AC50 [3]: 5.44 µM (active)
AC50 [8]: 3.64 µM (active)
AC50 [4]: 2.17 µM (active)
AC50 [7]: 1.79 µM (active)
AC50 [9]: 0.0551 µM (active)

CN(C)c1ccc(C(=C2C=CC(=[N+](C)C)C=C2)c2ccc(N(C)C)cc2)cc1
AC50 [1]: 8.85 µM (active)
AC50 [8]: 0.939 µM (active)
AC50 [4]: 0.863 µM (active)
AC50 [7]: 0.861 µM (active)
AC50 [6]: 13.3 µM (active)
AC50 [9]: 16.6 µM (active)

c1ccc(C[n+]2cccc3ccccc32)cc1
AC50 [2]: 13 µM (active)
AC50 [3]: 25 µM (active)
AC50 [8]: 9.2 µM (active)
AC50 [4]: 16.8 µM (active)
AC50 [7]: 11.8 µM (active)

CCCCCCCCCCCC[N+](C)(C)C
AC50 [2]: 15.7 µM (active)
AC50 [5]: 16.1 µM (active)
AC50 [10]: 4.64 µM (active)
AC50 [3]: 3.43 µM (active)
AC50 [8]: 1.39 µM (active)
AC50 [4]: 2.77 µM (active)
AC50 [7]: 1.93 µM (active)
AC50 [6]: 16 µM (active)
AC50 [9]: 38.9 µM (active)

Clc1cc(Cl)c2c(c1)N=C1CCCCCN1C2
AC50 [2]: 4.5 µM (active)
AC50 [10]: 2.74 µM (active)
AC50 [3]: 2.09 µM (active)
AC50 [8]: 1.17 µM (active)
AC50 [4]: 1.71 µM (active)
AC50 [7]: 2.01 µM (active)

COc1ccc2cc(S(=O)(=O)N[C@H](CC(=O)N[C@H](Cc3ccc(CN4[C@H](C)CCC[C@@H]4C)cc3)C(=O)N(C)C(C)C)c3ccc4c(c3)OCO4)ccc2c1
AC50 [2]: 17.8 µM (active)
AC50 [5]: 30.2 µM (active)
AC50 [10]: 3.51 µM (active)
AC50 [1]: 11.6 µM (active)
AC50 [3]: 14.2 µM (active)
AC50 [8]: 0.535 µM (active)
AC50 [4]: 2.44 µM (active)
AC50 [7]: 4.37 µM (active)
AC50 [9]: 2.17 µM (active)

From PubChem BioAssay (EPA / NIEHS)
